F508del corr – correctors of CFTR F508del function in bronchial epithelial cells. CFBE cells, YFP halide quenching; stimulated with forskolin plus potentiator P3; % fluorescence drop versus neutral controls. AID 720511. activity (quench increase), % at 7.58 µM. 350,000 compounds, 0.36% hits;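 active = mean added fluorescence quench of at least 8% versus neutral control, with both replicates also reaching 8%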;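 also: cells transiently co-express mutant CFTR-F508del with the halide-sensitive YFP; corrector assay measuring rescue of mutant channel to the surface after 24 h compound exposure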
GSIS activator – GLuc luminescence reporter in INS-1E cells, primary screen for activators of glucose-dependent secretion of insulin; INS-1E GLuc reporter insulin secretion, 2-3 h; activation, % at 16.6 µM; 370,000 compounds, 0.61% hits; AID 743287;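 active = lowest replicate activation of at least 40%, so every replicate reaches that level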;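 also: 0% = median of neutral control wells and 100% = median of IBMX positive control wells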
Env fusion inh – blocks HIV Env-driven cell-cell fusion; inhibition, % at 12.3 µM; AID 651610; HeLa-JRFL Env/CEM21 cell fusion, luciferase; 360,000 compounds, 1.1% hits;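 active = mean replicate inhibition score of at least 50 and every replicate individually at or above 50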;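 also: 0% = plate neutral controls and 100% = maraviroc near 300 nM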
Wnt act – activators of Wnt/beta-catenin signaling. Wnt/beta-catenin reporter cell assay, activator, plate reader. activation, % at 9.35 µM. 300,000 compounds, 1.2% hits. AID 743398; in the data active = activation above about 30%, passing the limit was not always enough;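 also: 0% = neutral control wells and 100% = positive control wells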
MITF act – increases MITF-driven TRPM1 promoter luciferase signal. activation, % at 12.5 µM. 300,000 compounds, 0.75% hits. AID 588334. SK-MEL-5 TRPM1-promoter luciferase, 24 h; % of positive control, neutral wells = 0;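 active = mean activation of at least 80% with every replicate also reaching 80%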;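 also: 0% = neutral control wells and 100% = parthenolide positive control wells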
* hit, by the source's call; ? = inconclusive; nt = no result shown; [ ] = dose if it differs, or a comment. Compounds with a hit are over-represented: about 2.7% of the library has one in this group of screens.

SMILES	F508del corr	GSIS activator	Env fusion inh	Wnt act	MITF act
COc1ccc(C(=O)NCc2ccccc2CN2CCCC2)cc1S(=O)(=O)N1CCOCC1	3	5	62*	-3	5
C[C@@H](NC(=O)C[C@@H]1C[C@H]2c3cc(NC(=O)c4cccnc4)ccc3O[C@H]2[C@@H](CO)O1)c1ccccc1	0	4	-14[16.7 µM]	nt	nt
CC(C)NC(=O)N(C)C[C@H]1OCCCC[C@H](C)Oc2ccc(NS(=O)(=O)c3ccc(F)cc3)cc2C(=O)N([C@H](C)CO)C[C@H]1C	-1	7	-59[16.7 µM]	nt	nt
O=C(CNC(=S)NC(=O)C1CCCCC1)c1ccccc1	2	1	-56	0	87*
COc1cc(/C=N/NC(=O)CCOc2ccccc2C)cc(Br)c1O	2	1	17	0	-9
O=C(c1ccc2c(c1)OCO2)N1CCN(c2ccccc2)CC1	nt	nt	nt	4	6
CCOc1ccc(CCNC(=O)CCC(=O)c2cccs2)cc1OCC	-3	95*	-25	1	-12
C[C@H]1CN([C@@H](C)CO)C(=O)c2cc(-c3ccccc3)cnc2O[C@@H]1CN(C)C(=O)Cc1ccccc1	1	-14	18[16.7 µM]	nt	nt
CCNC(=O)C[C@H]1C=C[C@H](NS(=O)(=O)c2ccc(C)cc2)[C@@H](CO)O1	1	2	-34[16.7 µM]	nt	nt
O=C(C[C@@H]1C[C@H]2c3cc(NC(=O)C4CCOCC4)ccc3O[C@H]2[C@H](CO)O1)NCC(F)(F)F	-1	23	-6[16.7 µM]	nt	nt
COc1ccc(-c2cc3cc(OC)c(OC)cc3cn2)cc1OC	7	7	-40	?	nt
CN(Cc1ccc(Cl)cc1Cl)C(=O)c1cccc(S(=O)(=O)N2CCN(c3ccccc3)CC2)c1	-1	-14	90*	0	-32
CC(C)NC(=O)Nc1ccc2c(c1)C(=O)N([C@@H](C)CO)C[C@H](C)[C@@H](CN(C)S(=O)(=O)c1cccs1)O2	-1	2	19[16.7 µM]	nt	nt
Cn1cnnc1SCC(=O)Nc1ccc2nc(SCc3ccccc3F)sc2c1	-1	-2	nt	25	106*
CCc1nnc(NC(=O)Nc2ccccc2OC)s1	nt	nt	-161	-5	135*
CNC[C@H]1Oc2c(NS(C)(=O)=O)cccc2C(=O)N(C)C[C@H]1C	nt	-11	nt	nt	nt
O=C(Cn1cnc2ccccc21)Nc1ccc(SC(F)F)cc1	3	-22	22	12	-10
COc1ccccc1C(=O)Nc1nc(C)cc(C)n1	-1	0	-3	4	nt
N/C(=N\OC(=O)COc1ccc(Br)cc1)c1cccnc1	nt	-7	-17	5	24
O=C1CN(S(=O)(=O)Cc2ccccc2)C[C@@H]2[C@H](c3ccc(C#Cc4ccccc4)cc3)[C@H](CO)N12	6	-7	nt	nt	nt
CCOC(=O)c1cc2c(C)n(-c3ccc(OCC)cc3)c(C)c2ccc1=O	nt	nt	61*	nt	nt
FC(F)(F)c1cnc(NNC(=S)Nc2ccc(Cl)cc2)c(Cl)c1	nt	-24	55*	nt	-48
CCn1c(O)c(C#N)c(C)cc1=O	-2	7	3	48*	nt
CCCNC(=O)Nc1ccc2c(c1)C(=O)N(C)[C@H]1CC[C@H](CC(=O)Nc3cccc(C)c3)O[C@@H]1CO2	0	0	17[16.7 µM]	nt	nt
Cc1ccc(OCC(=O)O/N=C(\N)c2ccccn2)cc1C	-1	nt	-51	39*	nt
SMILES	F508del corr	GSIS activator	Env fusion inh	Wnt act	MITF act
CCOC(=O)CSc1nc2ccc(C)cc2cc1C#N	3	45	nt	-1	134*
Cc1ccc(-c2cc(N)n(-c3ccc(F)cc3)n2)cc1	0	1	-28	9	100*
Cc1ccc(S(=O)(=O)NC[C@H]2CC[C@H]3[C@H](CN3Cc3cc(-c4ccccc4)on3)O2)cc1	2	nt	nt	nt	nt
COc1cc(OC)nc(Nc2nc(C(N)COCc3ccccc3)cs2)n1 (stereo not given)	2	-25	97*	1	nt
CO[C@H]1CN(C)C(=O)c2cc(NC(=O)Nc3ccccc3)ccc2OC[C@H](C)N(C(=O)CC2CC2)C[C@@H]1C	1	-33	-57[16.7 µM]	nt	nt
O=C(C[C@@H]1CC[C@H](NC(=O)Nc2ccc(C(F)(F)F)cc2)[C@H](CO)O1)NCc1cc(F)cc(F)c1	2	-24	45[16.7 µM]	nt	nt
O=c1c2ccccc2sn1-c1cc(S(=O)(=O)N2CCOCC2)ccc1N1CCOCC1	nt	208*	-35	-2	4
Cc1cccc(OCc2n(CC(=O)OC3CC(C)CCC3C(C)C)c3ccccc3[n+]2C)c1 (stereo not given)	nt	nt	nt	nt	-95
N/C(=N\OC(=O)COc1ccccc1)c1cccnc1	0	1	-10	29	104*
C[C@@H]1CCCCO[C@H](CN(C)Cc2ccc(C(F)(F)F)cc2)[C@H](C)CN([C@@H](C)CO)C(=O)c2cc(NC(=O)Nc3ccc(F)cc3)ccc2O1	-3	11	44[16.7 µM]	nt	nt
CNC[C@H]1Oc2ccc(NC(=O)Nc3ccc(F)cc3)cc2CC(=O)N([C@H](C)CO)C[C@@H]1C	2	1	nt	nt	nt
Cc1cc(-c2ccccc2)n2nc(N)nc2n1	3	49*	16	-1	6
COc1ccccc1C1=NOC(COC(=O)c2ccc(Br)cc2)C1 (stereo not given)	-1	-5	-29	-12	0
CC(C)Cc1cc(C(=O)Nc2ccc(Br)cc2)no1	-2	3	-11	37*	111*
CC[C@@]1(C(=O)OC)N[C@H](CN(C)C(=O)Nc2ccc(F)cc2)[C@@H]2C(=O)N(Cc3ccccc3)C(=O)[C@@H]21	5	nt	94*	-1	1
C[C@@H]1CN([C@H](C)CO)C(=O)Cc2cc(NC(=O)C3CC3)ccc2O[C@H]1CN(C)C(=O)Nc1cccc2ccccc12	-3	3	-3[16.7 µM]	nt	nt
CO[C@@H]1CN(C)C(=O)c2cc(NS(C)(=O)=O)ccc2OC[C@@H](C)N(Cc2ccccn2)C[C@@H]1C	-2	-2	nt	nt	nt
CC1(C)C2([N+](=O)[O-])CN3CC1([N+](=O)[O-])CN(C2)C3c1ccccc1 (stereo not given)	nt	56*	7	nt	-5
CC(C)(C)S(=O)(=O)c1cnc(-c2ccccn2)nc1N	-2	12	7	4	2
CC(C)(C)c1ccc(C(=O)N2CCC(=O)N([C@H](COCc3ccccc3)Cc3ccccc3)CC2)cc1	-1	-19	?	-1	nt
COc1ccc(S(=O)(=O)Nc2ccc3c(c2)C(=O)N([C@@H](C)CO)C[C@H](C)[C@@H](CN(C)CC2CC2)O3)cc1	1	5	nt	nt	nt
Nc1ccccc1-n1nc2ccc3ccccc3c2n1	-2	-6	-263	55*	nt
CC(=O)c1ccc(OCC(=O)N(C2CCCCC2)C2CCS(=O)(=O)C2)cc1 (stereo not given)	-4	54*	-24	0	4
CCOC(=O)N1CCN(C(=O)c2cc3c(=O)n(C)c4ccccc4c3n2C)CC1	-2	15	66*	-5	0
Cc1ccccc1C(=O)N[C@@H](CC(C)C)C(=O)N1CCC[C@H]1C(=O)NCc1ccccc1	1	-12	-47	-1	nt
Cc1ccc(NC(=O)CNC(=O)COc2ccccc2)nc1	-2	14	7	-1	-3
O=C(O)C1Cc2c([nH]c3ccccc23)C(c2ccc3c(c2)OCO3)N1 (stereo not given)	2	46*	nt	2	-1

Compound activity: PubChem BioAssay, Broad Institute
